Bioassay records deposited in PubChem BioAssay by Bradner/Qi Labs at DFCI.
This is one part of a sample in which hits are shown more often than they occur.
CBX7 inh: inhibitors of human CBX7 binding to H3K27me3 peptide; AlphaScreen His6-CBX7 / biotin-H3K27me3 peptide binding; stronger effect = lower value; normalised signal (fraction of DMSO) (no concentration beside the values); 1.1% of 66,000 active; AID 1224903; in the data active means normalised signal below about 0.5
Target sequence (O95931 whole entry, looked up): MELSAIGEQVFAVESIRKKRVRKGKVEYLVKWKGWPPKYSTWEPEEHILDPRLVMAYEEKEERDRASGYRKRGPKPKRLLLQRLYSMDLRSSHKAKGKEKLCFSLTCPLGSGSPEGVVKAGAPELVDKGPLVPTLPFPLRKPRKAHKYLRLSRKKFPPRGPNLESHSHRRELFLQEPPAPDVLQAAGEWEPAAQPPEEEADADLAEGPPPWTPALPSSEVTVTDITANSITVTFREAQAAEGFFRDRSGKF
* = called active by the depositor.

SMILES	CBX7 inh
CCOC(=O)N1CCc2c(sc(NCc3ccc(N(C)C)cc3)c2C(=O)Nc2cc(Cl)ccc2OC)C1	0.802
O=C1CC(c2ccccc2)Cc2nc(NCc3ccccc3)ncc21 (stereo not given)	0.999
Clc1ccccc1-c1nc(NCc2ccccc2)nc2ccc(Br)cc12	1.51
COC(=O)c1nnn(-c2nonc2N)c1CSc1nc2ccccc2o1	1
Cc1ccc2nc(N3CCC(C(=O)O)CC3)[nH]c2c1	0.981
N#Cc1nc(-c2ccccc2)oc1NCCc1ccccc1	0.744
Cc1cccc(NC2c3ccccc3C(=O)N2c2ccc(Cl)cn2)c1C (stereo not given)	0.927
Cc1ccc(-c2nnc(Sc3cc(C(C)(C)C)c(O)c(C(C)(C)C)c3)c3ccccc23)cc1	0.845
CN(Cc1ccccc1)S(=O)(=O)c1ccc(C(=O)Nc2ccc(-c3nc4ccccc4[nH]3)cc2)cc1	1.03
O=C(Nc1ccc2oc(-c3ccccc3)nc2c1)c1cncc(Br)c1	1.05
CCCCN(C)S(=O)(=O)c1ccc(C(=O)Nc2nnc(CC)o2)cc1	0.394*
COc1ccc(C2=NOC(C(=O)N3CCCCCC3)C2)cc1 (stereo not given)	0.979
COCCNC(=O)c1nn(-c2ccccc2OC)c(=O)c2ccccc12	1.01
COc1ccc(C(=O)CC2(O)C(=O)N(C)c3ccc(Br)cc32)cc1 (stereo not given)	0.978
N#Cc1nc(COc2cccc(Cl)c2)oc1N1CCCCCC1	0.448*
COc1cc(S(=O)(=O)NCCc2c(C)[nH]c3ccc(C)cc23)c(C)cc1C	0.346*
CCCC(=O)NC(c1ccc(C(C)C)cc1)c1cc(Cl)c2cccnc2c1O (stereo not given)	0.823
CN(C1CCCCC1)S(=O)(=O)c1ccc(C(=O)Nc2ccccc2-c2nc3ccccc3[nH]2)cc1	0.931
Cc1ccc(-c2[nH]c(-c3c[nH]c4ccccc34)nc2-c2ccccc2)cc1	0.377*
CCOC(=O)C1CCN(C(C(=O)NC2CCCC2)c2ccc(Cl)cc2)CC1 (stereo not given)	0.99
COc1cccc(NC(=O)C2CCN(S(=O)(=O)c3ccc(C)cc3)CC2)c1	1.04
COc1ccccc1CNC(=O)c1nn(-c2ccccc2OC)c(=O)c2ccccc12	0.941
COc1cccc(-n2c(-c3ccccc3F)nc3c(cnn3-c3ccc(C)cc3)c2=O)c1	0.598
COc1cccc(-c2nn(C)c3sc(C(=O)NCCN4CCN(Cc5ccccc5)CC4)cc23)c1	0.886
Cc1ccccc1Cc1c(C)nc2nc(SCC(=O)NCc3ccccc3)nn2c1C	0.982
SMILES	CBX7 inh
CCOC(=O)c1cnc2c(C(F)(F)F)cccc2c1Nc1ccc(N(C)C)cc1	0.159*
CCCCN(CCCNC(=O)C1CC(=O)N(CCc2ccccc2)C1)c1ccccc1 (stereo not given)	0.498*
COCC(=O)NCCc1nc2ccccc2n1Cc1c(F)cccc1Cl	0.977
CC(=O)Nc1ccc(Nc2nc(-c3cc4ccccc4o3)cs2)cc1	0.788
CCN(c1cccc(C)c1)C(C(=O)NC1CCCC1)c1ccc(Cl)cc1 (stereo not given)	0.888
Cc1ccc2oc(-c3ccc(Cl)c(NC(=O)CC(C)C)c3)nc2c1	1.01
CCOCCCNC(=O)c1ccc2c(c1)ncn2C1CCCCC1	1.05
CCC(=O)NCCc1cc2ccc(OC)cc2[nH]c1=O	1.06
COc1cc(S(=O)(=O)NCCc2c(C)[nH]c3ccc(C)cc23)ccc1Cl	0.429*
CSCC[C@@H](C(=O)Nc1ccc(C)c(F)c1)N1Cc2ccccc2C1=O	0.531
N#Cc1nc(-c2ccccc2)oc1N1CCOCC1	0.873
COc1ccc(N2CCN(c3oc(COc4ccc(C)cc4)nc3C#N)CC2)cc1	0.485*
CCCC(=O)NC(c1ccccc1)c1cc(Cl)c2cccnc2c1O (stereo not given)	0.63
CCOc1ccc(-c2cc(C(=O)NCCN3CCOCC3)c3ccccc3n2)cc1	0.992
CCOc1ccc2c(c1)c(=O)c(C(=O)c1ccc(OC)cc1)cn2Cc1ccc(F)cc1	0.682
CC(=O)Nc1ccc2c(c1)nc(C)n2Cc1ccccc1	1.15
Cc1ccc(OCCN2CCN(c3ncnc4scc(-c5ccccc5)c34)CC2)cc1	0.92
CCOc1ccc(CC(=O)Nc2sc3c(c2C(=O)OC)CCCC3)cc1OCC	1.35
Cc1ccc(-c2nc3cc(Cl)ccc3o2)cc1NCc1ccccc1O	0.96
Cc1cccc(NC(=O)c2cc(-c3ccccc3)nc3ccc(C)cc23)c1	1.06
COc1ccccc1CNc1ccc2c(c1)nc(C)n2C	1.04
CCOc1ccc(OCC)c(NC(=O)C2CCCN(c3nc4ccc(OCC)cc4s3)C2)c1 (stereo not given)	0.903
COc1ccc2nc(N3CCCC(C(=O)N4CCN(c5ccccn5)CC4)C3)sc2c1 (stereo not given)	0.707
COc1ccc(NC(=O)[C@H](CCS(C)(=O)=O)N2Cc3ccccc3C2=O)cc1OC	1.04
O=C(Nc1ccc(Cl)cc1)Nc1ccc(Nc2ccccc2)cc1	0.885
COc1cccc(CNc2ccc3c(c2)nc(C)n3Cc2ccccc2)c1OC	0.307*
COc1ccc(CNC(=O)CCc2nc3sc4c(c3c(=O)[nH]2)CCCC4)cc1	1.07
